# In PubChem BioAssay (NCI):
# About 83,000 compounds went through this panel and 20% of them were active in at least one assay; those are over-represented in the sample as a whole.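 The endpoint reported here, percent growth, reads 100 for growth as untreated, 0 for no net growth and -100 for all cells dead.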 Unmarked numbers belong to inactive results. Calls of active or inactive are those of the source. How the source made its calls: active means growth percent below 10; inactive means the rest.
# Legend:
# Assay in all cases: NCI-60 one-dose screen, 48 h (100 = growth as untreated, 0 = no growth, -100 = all killed)
# Details in all cases: 10 µM unless noted
# NCI-H23 lung = test system: NCI-H23 lung
# NCI-H226 lung = test system: NCI-H226 lung
# NCI-H322M lung = test system: NCI-H322M lung
# HOP-62 NSCLC = test system: HOP-62 NSCLC
# NCI-H460 lung = test system: NCI-H460 lung
# HOP-92 NSCLC = test system: HOP-92 NSCLC
# NCI-H522 lung = test system: NCI-H522 lung
# A549/ATCC NSCLC = test system: A549/ATCC NSCLC
# 786-0 renal = test system: 786-0 renal
# COLO 205 colon = test system: COLO 205 colon
# DU-145 prostate = test system: DU-145 prostate
# K-562 leukemia = test system: K-562 leukemia
# MALME-3M melanoma = test system: MALME-3M melanoma
# MDA-MB-231 breast = test system: MDA-MB-231 breast
# SF-268 CNS = test system: SF-268 CNS
# SF-295 CNS = test system: SF-295 CNS
# SF-539 CNS = test system: SF-539 CNS
# UACC-257 melanoma = test system: UACC-257 melanoma
# M14 melanoma = test system: M14 melanoma
SMILES,growth (NCI-H23 lung),growth (NCI-H226 lung),growth (NCI-H322M lung) [%],growth (HOP-62 NSCLC),growth (NCI-H460 lung),growth (HOP-92 NSCLC),growth (NCI-H522 lung),growth (A549/ATCC NSCLC),growth (786-0 renal),growth (COLO 205 colon),growth (DU-145 prostate),growth (K-562 leukemia),growth (MALME-3M melanoma),growth (MDA-MB-231 breast),growth (SF-268 CNS),growth (SF-295 CNS),growth (SF-539 CNS),growth (UACC-257 melanoma),growth (M14 melanoma)
Cc1ccc2[nH]c(=S)n(-c3ccc(S(=O)(=O)Nc4ccc(Cl)nn4)cc3)c(=O)c2c1,101%,98.9%,110,104%,104%,104%,92.5%,103%,60.7%,110%,109%,102%,101%,101%,101%,104%,95.6%,99.7%,-69.5% (active)
O=C(NCCc1ccccn1)OCc1nc2nc(Cl)nc(N3CCOCC3)c2[nH]1,37.6%,-53.2% (active),43.9,27.3%,3.35% (active),22.4%,-34.4% (active),43.5%,13.9%,17.2%,12%,0.32% (active),67.8%,28.5%,24.3%,91.4%,-13.4% (active),30.6%,4.12% (active)
O=c1[nH]nc(-c2ccc(Br)cc2)cc1Cc1ccc(O)cc1,98.5%,85.6%,126,109%,103%,51.8%,89.5%,56.7%,103%,98.8%,91.5%,81.5%,106%,87.6%,89.8%,107%,102%,106%,107%
O=C(N/N=C/c1ccc(O)c(O)c1)c1sc2ccccc2c1Cl,97%,68.8%,98.5,81.7%,46%,49.7%,95%,96.3%,65.2%,53.5%,108%,95.9%,96.8%,101%,77.9%,114%,52.2%,111%,97.7%
C(=N\Nc1ncc(-c2cc3cc4c(cc3o2)OCO4)s1)/c1c[nH]c2ccccc12,-25.8% (active),-56.3% (active),26.7,-18.4% (active),-27.2% (active),-0.218% (active),-42.2% (active),-38.6% (active),-40% (active),-28.8% (active),-41.3% (active),4.08% (active),-45.6% (active),-27% (active),-34.6% (active),-41.1% (active),-80% (active),3.52% (active),16.6%
COc1ccc(-c2c[nH]c(C(=O)O)c2-c2cc(OC)c3c(c2OC)OCO3)cc1,98.9%,95.3%,95,95.6%,102%,110%,97%,103%,104%,102%,112%,108%,96.1%,105%,99.7%,103%,97.4%,98.7%,98.9%
O=S(=O)(NCCCNc1nccc(-c2c(-c3ccccc3)nc3occn23)n1)c1ccc(Cl)cc1,94.2%,75.3%,99.9,95.1%,85%,93.8%,77.9%,65.8%,82.5%,69.1%,85.5%,50.6%,91.8%,93.3%,80%,93.3%,110%,105%,71%
COC(=O)Nc1nc2ccc(C(=O)c3cccc(I)c3)cc2[nH]1,22.1%,51.4%,39.4,37%,4.52% (active),51.5%,-29.2% (active),15.3%,27.2%,-29.7% (active),5.95% (active),6.18% (active),31.3%,-3.99% (active),22.4%,12%,-25.8% (active),61.4%,1.39% (active)
COc1ccc(C(O)c2cc3c(N)c(C(=O)Nc4ccccc4)sc3nc2C)cc1 (stereo unspecified),29.7%,51.1%,35.4,18.8%,3.3% (active),30.3%,-55.9% (active),13.4%,29.3%,-58.9% (active),2.39% (active),3.59% (active),48.5%,-11.2% (active),28.3%,-13.3% (active),-25.8% (active),49.4%,14.3%
